Results filed as inconclusive are left out. Entries that show only a call come without a potency. Active and inactive are the calls of the source. Calls follow the shape of the dose curve; as a rule, active = well fitted inhibition curve with a large enough effect; inconclusive = small, poorly fitted or top-dose-only effect; inactive = flat fitted curve, though single readings scatter. Peptide text beside a SMILES is read from it.
system: CRL-7250; experiment: qHTS assay to identify novel small-molecules to repurpose for Merkel cell carcinoma treatment (AID 1296009); conditions: MCC and control cell lines, CellTiter-Glo viability, 72 h; series mostly up to 92 µM; also: nearly all actives have a fitted effect of over 60% in size
Method in brief: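 Cell viability, measured as CellTiter-Glo luminescence, was normalized between DMSO and no-cell wells. The cells had been exposed to 8- or 11-point compound dilutions for 72 hr at 37 degree celsius.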

| Compound | Potency |
| --- | --- |
| COc1cc(C)c(C(=O)O[C@@H]2[C@H](O)[C@@H](CO)O[C@H]2n2ccc(=O)[nH]c2=O)c(OC)c1 | inactive |
| CC(=O)OC/C(=C/C(=O)O)CC[C@@H]1C(C)=CC(=O)[C@@H]2C(C)(C)CCC[C@@]12C | inactive |
| CC1=C(C)C(=O)OC(C(C)C2C(O)CC3C4C5OC5C5(O)CC(OC6OC(CO)C(O)C(O)C6O)CC(O)C5(C)C4CCC32C)C1 (stereo unspecified) | inactive |
| CN1C(=O)c2ccccc2-n2c(nc3ccccc3c2=O)/C1=C/c1ccccc1 | inactive |
| NCc1c[nH]c(=S)n1[C@@H]1CCc2c(F)cc(F)cc2C1 | inactive |
| C[C@@H]1C[C@@H](O)[C@@]2(CO)C(CO)=CCC[C@@H]2[C@@]12C[C@@H](c1ccoc1)OC2=O | inactive |
| CC1OC(OC2CCC3(C)C(CCC4(C)C3CC=C3C5CC(C)(C)CCC5(C(=O)OC5OC(CO)C(O)C(O)C5O)CCC34C(=O)O)C2(C)C)C(O)C(O)C1O (stereo unspecified) | inactive |
| CCN[C@@H]1C[C@H](N)[C@@H](O[C@H]2OC(CN)=CC[C@H]2N)[C@H](O)[C@H]1O[C@H]1OC[C@](C)(O)[C@H](NC)[C@H]1O | inactive |
| CC1NC(=O)CNC(=O)C(C(C)C)NC(=O)C2CCCN2C(=O)C(C(C)C)NC(=O)C(Cc2c[nH]c3ccccc23)NC1=O (stereo unspecified) (cyclo(GAWVPV); configuration not given here) | inactive |
| C=CC(C)(O)CC/C=C(\C)C1CC=C(C)C(=O)O1 (stereo unspecified) | inactive |
| O=C(/C=C/c1ccc(O)cc1)OCC1OC(O)C(OC2OC(CO)C(O)C(O)C2O)C(O)C1O (stereo unspecified) | inactive |
| CC(C)CC(=O)OC[C@H]1O[C@@](COC(=O)CC(C)C)(O[C@H]2O[C@H](CO)[C@@H](O)[C@H](O)[C@H]2OC(=O)CC(C)C)[C@@H](OC(=O)CC(C)C)[C@@H]1O | inactive |
| COc1ccc(CN2C(=O)C(=O)c3cc(S(=O)(=O)N4CCC[C@H]4COc4cccnc4)ccc32)cc1 | inactive |
| Cn1c(SCC(=O)N2CCC[C@H]2C(=O)Nc2ccccc2-c2ccccc2)nc2ccccc21 | inactive |
| CCC(C)C(=O)OC[C@H]1O[C@H](O[C@H]2O[C@H](CO)[C@@H](O)[C@H](O)[C@H]2O)[C@H](O)[C@@H](O)[C@@H]1O (stereo partly specified) | inactive |
| O=c1c2ccccc2nc2n1CCC2O (stereo unspecified) | inactive |
| CC(=O)OC[C@]1(O)[C@H]2[C@H](OC(=O)CC(C)C)OC=C(CO[C@@H]3O[C@H](CO)[C@@H](O)[C@H](O)[C@H]3O)[C@H]2C[C@@H]1O | inactive |
| CC1(O)CCC2C(C(=O)O)=COC(OC3OC(CO)C(O)C(O)C3OC(=O)/C=C/c3ccc(O)cc3)C21 (stereo unspecified) | inactive |
| C=CC1(C)CC(OC(=O)C(=C)C(O)COC(C)=O)C(C(=C)C(=O)OC)C(O)C1C(=C)CO (stereo unspecified) | inactive |
| C=CC1C(O[C@@H]2O[C@H](CO)[C@@H](O)[C@H](O)[C@H]2O)OC=C(C(=O)OC)C1CC(=O)O (stereo partly specified) | inactive |
| CCCCCCCOc1cc2c(cc1/C(C)=C/c1ccc(C(=O)O)cc1)C(C)(C)CCS2(=O)=O | inactive |
| C=C[C@]1(C)C=C2CCC3C(C)(CCC[C@@]3(C)C(=O)O)C2CC1 (stereo partly specified) | inactive |
| Cc1c(C(=O)NCc2cccnc2)nn(-c2ccc(Cl)cc2Cl)c1-c1ccc(Cl)cc1 | inactive |
| CC(=O)c1[nH]cc(CCC(=O)O)c1CC(=O)O | inactive |
| CC(=O)OC1CC(=O)C2(C)C3CC4=C(OC(C)CC4=O)OC3(C)CCC2C1(C)C (stereo unspecified) | inactive |
| O=C(OC[C@H]1O[C@@H](Oc2ccccc2COC(=O)C2(O)C=CCCC2O)[C@H](O)[C@@H](O)[C@@H]1O)c1ccccc1 (stereo partly specified) | inactive |

Source: PubChem BioAssay (NCATS)
